Source: PubChem (National Center for Advancing Translational Sciences (NCATS))
KB-V1 MDR tox: qHTS assay for MDR1-selective chemotherapeutics: Primary screen using the drug-selected MDR subline cells KB-V1. KB-V1 MDR cells viability, CellTiter-Glo, 72 h. Potency, µM (highest dose often 46.1 µM), hits mostly cytotoxic. 3.4% of 400,000 active. AID 1347076, 2019; note: % is set by controls: 0 for no effect and ±100 for the full control effect; nearly all actives have a fitted effect of over 60% in size
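qHTS viability screen in drug-selected KB-V1 MDR cells: 72 h compound treatment at 37 degrees C, ATP luminescence end point.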
SW480 rerep: A quantitative high throughput screen for small molecules that induce DNA re-replication in SW480 colon adenocarcinoma cells; 1.8% of 340,000 active; AID 624297, 2012; SW480 DNA re-replication, Hoechst DNA content imaging, 48 h; Potency, µM (series often up to 46.1 µM), for inactives: at the top dose re-replication activation, actives largely listed as activators; note: % of control where 0% means no effect; nearly all actives have a fitted effect of over 55% in size
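Image-based read-out: total Hoechst fluorescence of nuclei (405 nm excitation, 500-530 nm emission), with hits raising the fraction of high-intensity nuclei. SW480 colon cells incubated 48 hr with compounds at 37 C.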
MCF10A rerep: A quantitative high throughput screen for small molecules that induce DNA re-replication in MCF 10a normal breast cells | MCF 10A DNA re-replication, Hoechst nuclear intensity, 48 h | Potency, µM (titrated, usually from 46.1 µM), inactives show at the highest dose activity, positive = re-replication, most hits filed as activators | 2.9% of 350,000 active | AID 624296, 2012; note: % of control where 0% means no effect; nearly all actives have a fitted effect of over 50% in size
KB-3-1 cytotox: qHTS assay for MDR1-selective chemotherapeutics: Primary screen using the parental adenocarcinoma cell KB-3-1. Potency, µM (series often up to 46.1 µM), hits mostly cytotoxic. KB-3-1 viability, CellTiter-Glo ATP luminescence, 72 h. 1.4% of 400,000 active; note: % is set by controls: 0 for no effect and ±100 for the full control effect; nearly all actives have a fitted effect of over 60% in size
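72 h, 37 °C compound treatment of KB-3-1 parental cells; CellTiter-Glo added, 10 min, luminescence read. Data corrected against DMSO-only plates and normalized before curve fitting.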
ELG1 DNA repair: qHTS screen for small molecules that inhibit ELG1-dependent DNA repair in human embryonic kidney (HEK293T) cells expressing luciferase-tagged ELG1; Potency, µM (top dose mostly 46.1 µM), for the others: at the highest dose activity change, negative = inhibition, actives largely listed as inhibitors; HEK293T ELG1-luciferase reporter, luminescence, 16 h; DNA damage induced by 5-fluorouridine; AID 504467, 2011; 2.3% of 330,000 active; note: % is set by controls: 0 for no effect and ±100 for the full control effect; nearly all actives have a fitted effect of over 55% in size
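Overnight (16 hr) co-exposure of 2,000 cells/well to 5-fluorouridine and compound at 37 °C preceded detection. Luciferase was quantified via ONE-Glo luminescence; loss of signal denotes inhibition.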
* marks the source's active call; other numbers are inactive results; i = inactive; ? = inconclusive; . = not tested or not shown; [ ] = remark or other dose. This is a sample that favours compounds with a hit; in the whole collection about 8.1% have one here. Calls come from the whole dose curve; as a rule, active = well fitted curve in the direction sought with a large enough effect; inconclusive = small, poorly fitted or top-dose-only effect, or another doubt; inactive = no such curve, though single readings can be large; an effect the other way counts as inactive or inconclusive. Potency is the fitted concentration of half-maximal effect.

SMILES	KB-V1 MDR tox	SW480 rerep	MCF10A rerep	KB-3-1 cytotox	ELG1 DNA repair
FC(F)(F)c1cc(-c2ccccc2)nc(N2CCCCC2)n1	i	-13%	?	i	10%
C/C(=N\NC(=O)COc1cccc(C)c1)c1ccc2ccccc2c1O	i	23µM*	13µM*	?	-1%
Cc1cccc2cc(/C=N/NC(=O)c3ccncc3)c(Cl)nc12	i	-32%	-1%	i	-11%
Cc1ccc(NC(=O)c2ccc(-c3nn(C)c(=O)c4ccccc34)cc2)c(C)c1	i	-9%	2%	i	-30%
Cc1ccccc1CN1C(=O)C(O)(CC(=O)c2ccncc2)c2ccccc21 (stereo unspecified)	?	16µM*	?	?	-12%
COc1ccc(/C=C/C(=O)Nc2ccccc2)cc1OC	i	-9%	-1%	i	?
Cc1ccc(-n2nc(C)c(NC(=O)COC(=O)c3ccccc3NCCO)c2C)cc1	?	2%	0%	i	?
CCOC(=O)COc1cc2oc(=O)cc(C)c2cc1[N+](=O)[O-]	i	-1%	-3%	i	?
CCc1ccc(OC(C)C(=O)N2CCC(c3nc4ccccc4s3)CC2)cc1 (stereo unspecified)	15µM*	.	.	?	.
CN(C)CCNC(=O)C1CCN(c2nc3ccccc3[nH]2)CC1	i	.	.	i	.
CC(=O)c1c(C)[nH]c(C(=O)OCc2csc(CC(=O)Nc3ccccc3C)n2)c1C	i	?	3%	i	13µM*
Cn1cc([N+](=O)[O-])c(C(=O)Nc2nc(-c3ccc(Cl)cc3)cs2)n1	13µM*	5.8µM*	5.2µM*	6.5µM*	2.1µM*
CCN(CC)S(=O)(=O)c1ccc2c(c1)nc(CCC(=O)Nc1ccccc1Cc1ccccc1)n2CC	21µM*	?	22%	i	-16%
Cc1ccc2cc(CN(CC(C)C)C(=O)C3CCCO3)c(=O)[nH]c2c1 (stereo unspecified)	?	-4%	1%	i	0%
Cc1nc(-c2ccccc2)ccc1C(=O)O	i	5%[1.84 µM]	?	i	8%
COc1cccc(NC(=S)N(CCCN2CCCC2)Cc2cccn2Cc2ccc(Cl)cc2)c1	?	?	12%	?	7%
CC(=O)Nc1ccccc1N(CC(O)Cn1c2ccccc2c2ccccc21)S(=O)(=O)c1ccc(C)cc1 (stereo unspecified)	?	23µM*	?	i	?
O=C(NCC1CCCO1)c1cc2ccccc2cc1O (stereo unspecified)	i	-1%	1%	i	?
O=C(CCC(=O)Nc1ccc(Br)cc1)N/N=C/c1ccccc1O	?	?	16%	?	?
O=C(Nc1nc(-c2ccc(Cl)cc2Cl)cs1)c1ccc(OCC2CCCO2)cc1 (stereo unspecified)	9.2µM*	-10%	16%	i	?
CS(=O)(=O)N(Cc1ccc(C(=O)NCCSc2ccccn2)cc1)c1ccccc1	5.8µM*	2%	10%	i	-35%
S=C(Nc1ccc(Cl)cc1)c1nc2ccccc2s1	i	1%	?	i	?
Cc1cccc(C)c1N=C1NN=C(c2ccccc2F)CS1	18µM*	.	6%	?	4%
COc1ccc(-c2sc3ccccc3c2-c2ccc(OC)cc2F)cc1	i	.	.	i	.
CNC(=O)c1ccccc1NC(=O)c1ccc(C)c(S(=O)(=O)N2CCCCC2)c1	i	-5%	10%	i	?
SMILES	KB-V1 MDR tox	SW480 rerep	MCF10A rerep	KB-3-1 cytotox	ELG1 DNA repair
Cc1cc(C)nc(N2CCCC(C(=O)Nc3ccc4c(c3)OCO4)C2)n1 (stereo unspecified)	23µM*	3%	11%	i	2%
O=c1c2cc(NC(=S)NCCCN3CCC(Cc4ccccc4)CC3)ccc2nc2n1CCCCC2	?	?	2%	23µM*	?
O=C(O)CSc1nnc2c(n1)[nH]c1ccccc12	i	-1%	20%	i	26%
CC(=O)C1=C(C)N(Cc2ccccc2)C(=O)N[C@H]1CCc1ccccc1	i	-1%	?	i	-19%
CCC(C)C(=O)Nc1nnc(SCC(=O)Nc2ccccc2F)s1 (stereo unspecified)	i	-12%	-4%	i	-11%
CCn1c(C(=O)N2CCC(C(=O)N3CCN(c4cccc(C)c4C)CC3)CC2)cc2sccc21	i	.	.	i	.
Cc1ccc(-c2nn(CC(=O)NCc3cc(-c4nn(C)c(=O)c5ccccc45)ccc3C)c(=O)c3ccccc23)cc1	7.3µM*	6.5µM*	9.2µM*	23µM*	20%
O=[N+]([O-])c1ccc(N/N=C\c2cccn2-c2ccccc2)nc1	?	?	15µM*	?	1%
CCC1S/C(=N/N=C/c2ccco2)N(Cc2ccc(F)cc2)C1=O (stereo unspecified)	?	1%	9%	i	?
CC(=O)c1ccc(-c2cccc(-c3nc4ccccn4c3NC3CCCCC3)c2)cc1	?	?	?	?	3.5µM*
c1nc(SSc2ncnc3nc[nH]c23)c2[nH]cnc2n1	2.3µM*	?	?	5.2µM*	.
COCCN(Cc1ccccc1)C(=O)c1cc(-c2ccc(OC)c(OC)c2)nc2ccccc12	?	?	?	i	12µM*
COc1ccc(CCNC(=O)/C=C/c2ccco2)cc1	?	15%	10%	i	6%
Cc1ccc(C(=O)Nc2ccc3oc(-c4cc(Br)ccc4Cl)nc3c2)cc1	i	.	.	i	.
CCOC(=O)c1c(CN2CCN(C)CC2)n(C)c2cc(Br)c(OC)cc12	?	?	?	?	22%
CCOCCCn1c(=O)c(NC(=O)c2ccc(OCC)cc2)c2n(c1=S)CCCCC2	8.2µM*	6%	0%	i	-9%
Cc1ccc(S(=O)(=O)N2CCN(c3ccnc4cc(Cl)ccc34)CC2)cc1	i	-19%	13%	?	?
O=C(O)c1ccc(Cl)c(S(=O)(=O)N(Cc2ccccc2)c2ccccc2Cl)c1	?	1%	8.2µM*	?	-24%
COc1ccc(/C=C2\SC(N3CCc4ccccc4C3)=NC2=O)cc1OC	12µM*	69%	3.7µM*	?	-25%
COC1=C(Nc2ccc(C)cc2)C(=O)c2ccccc2C1=O	18µM*	?	?	i	?
C=C(C)CNC(=S)N/N=C(\C)c1ccc(-n2ccnc2)cc1	15µM*	-5%	?	i	?
OC(CN1CCCCC1)Cn1c2ccccc2c2ccccc21 (stereo unspecified)	i	-25%	0%	i	-15%
